Over roughly 25,000 sequences, “ln(normalized median fluorescence intensity)” has its median near 9.7; the highest 2% begin near 11. Many of the other results were omitted from the sample, so the highest values are more common in it than they were.
test system: PfAP2-HC AP2 domain (GST-tagged); assay: gcPBM binding intensity (ln(normalized median fluorescence intensity)); higher = stronger DNA binding
Outline: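 Binding intensity is defined as the maximum Masliner-normalised natural-log median intensity across replicate spots for either probe orientation. It was measured on an Agilent 4 × 180k array of primer-extended double-stranded 36-bp intergenic genomic probes and negative controls, to which GST-tagged P. falciparum DNA-binding domains made in E. coli were applied for 1 h in 1× PBS with 1% milk, 0.2 mg/ml BSA, 0.5% salmon testes DNA and 0.03% Triton X-100. Detection was by Alexa488 anti-GST antibody and scanning at 488 nm.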

Row | Sequence | gcPBM binding intensity (ln)
1 | ATATTAATTATAACTTGTACGTAAAAGGAAAACAAT [XGTACX_site3269] | 9.76
2 | TACATTCGGAGTAAAAAAAAATTTATACAATTACTT [XGTACX_negctrl_site29] | 9.44
3 | TAATTATATAAATACACACACATACACCCAAATAAA [CACACA_site5819] | 11.1
4 | CACACGCACGAACACACACACACACGCGCACATATA [CACACA_site6304] | 11
5 | ACCGTGGGAAGACACACACACACACCCACATATATA [CACACA_site333] | 11
6 | AACAGACAGAAACACACACACATATATATATATATA [CACACA_site3394] | 10.8
7 | GCCAAAAGGATATGCACACACACACCCATATATATA [CACACA_site2198] | 10.6
8 | ATAGAAACATATTGACGTACAGTATAATAATACAGT [XGTACX_site197] | 9.91
9 | GTTTACATTTTAAGAAGTACAAAATTTATGGTTAAA [XGTACX_site450] | 9.42
10 | TAATTTTTTTTTTTTTTTTTTGTACTTCATTTTTAT [CACACA_negctrl_site1395] | 9.58
11 | GTATTACAACGACACACACACCTATATATCATAGTA [CACACA_site7877] | 10.5
12 | TAAATATATGCATATACACACAACAAAAAAATATAT [CACACA_site2341] | 10.1
13 | AAAAAAAACAGACACACACACAAATACATACACAAA [CACACA_site705] | 10.5
14 | CTCCTTTCAAAAAAATGTACATGTTTACATTTCAAG [XGTACX_site7342] | 9.55
15 | GATACAGATGGACACACACACATACATAAATACATA [CACACA_site5833] | 11.3
16 | ATAGATATAACATATGCATGTAAAATATAACCACTC [TGCATGCA_site60] | 9.97
17 | AAGAAAAGCATAGATGCACACATATATATATATATA [CACACA_site8675] | 10.5
18 | TACACAAGAAAATTCACACACACACCCATATATATA [CACACA_site3879] | 10.7
19 | TTCAAATATAAATACACACACATAGCTACAAAATAA [CACACA_site4172] | 11
20 | GAAATATTTAGACACACACACAAACATATAAATATA [CACACA_site6980] | 11.1
21 | ATGTACCTATTTCATACACACACACCCACAAACAAA [CACACA_site8232] | 10.4
22 | ATAATCCTTAAACACACACACACACTAATAAATAAA [CACACA_site8052] | 10.8
23 | ATATATATATATATTTATTCATATATTTTTTGTCTT [TGCATGCA_negctrl_site58] | 9.52

Row | Sequence | gcPBM binding intensity (ln)
24 | ATTTTTTCTTTTCGATGTACCCTTCTTATTCTTTAT [XGTACX_site3782] | 10.1
25 | TATTTCATAATAAATTGTACGCGTAGAAAACCATGA [XGTACX_site7506] | 9.99
26 | GAAAATTTATATTGCACACATAGGGAATAAAAAAAA [CACACA_site2146] | 9.99
27 | TATATATCAAGACACACACACATATATTTATTTATA [CACACA_site7733] | 11.2
28 | GAATATTAAACAAACACACACACATATATATATATA [CACACA_site3382] | 10.7
29 | AGAACAATTCTGTGGTGTACCAAAAAAAATTTAATT [XGTACX_site8082] | 9.8
30 | AGGATATATAAGTATACACACATATTTATATTTATA [CACACA_site6239] | 9.75
31 | TGCACCCACCAACACACACACAACTAAAAAATAATG [CACACA_site2566] | 10.5
32 | TATATATATATATATACACACACACTAATAAAAAAA [CACACA_site8426] | 11
33 | AAAAAATACAAACACACACACACACCCATATATATA [CACACA_site3560] | 11
34 | ATATATGGGTAGTATACACACTGTATATTTAGGAAT [CACACA_site7357] | 9.91
35 | TATTTTTCTTTTTAAAAATATATCACATGAACATTA [XGTACX_negctrl_site183] | 9.39
36 | AATATCTAAATAAAGTGTACTTACCTTATTAATTAT [XGTACX_site2276] | 9.64
37 | TTCCCATGTAATATTAAACACACACCCATATAACAC [CACACA_site7905] | 10.5
38 | TACACCCATGGACACACACACACGCATAAAAAAAAA [CACACA_site4933] | 10.7
39 | TTATACGATAATATGACACACAATACAAAAATGTAA [CACACA_site1918] | 9.86
40 | TTTTGTTTATGTGTGCATTATATTATATTTTTTATT [TGCATGCA_negctrl_site146] | 10.1
41 | AGATAAAAAAAGTACACACACACATATATATATATA [CACACA_site3072] | 10.4
42 | CACACCCACAGACACACACACACATATATATATATA [CACACA_site363] | 10.8
43 | TAAGTATACTCATACACACACACACTAGAAAAAAAA [CACACA_site4397] | 10.4
44 | AAAAATATAAACTGCACACACAAAAAAAAAAGAGAA [CACACA_site1367] | 10.3
45 | ACCGTGGGAGGACACACACACACACCCACATATATA [CACACA_site4339] | 10.8
46 | TAAATATATAAATACACACACATACACAAAAAAAAA [CACACA_site5890] | 10.9

— the supplement of paper PMC11417369
